Results: PubChem BioAssay
Activity calls are given as the source filed them. Unless noted, no rule for the calls is given here.

Assays:
[1] = compound effects on lung adenocarcinoma cell viability – A549, calcein-AM fluorescence, 48 h, basal, profiling panel (AID 1162); settings: higher = more signal; also: test concentration not given here
[2] = compound effects on differentiated 3T3-L1 adipocyte viability – cell-based, 3T3-L1 adipocytes, calcein-AM fluorescence, 48 h, basal, profiling panel (AID 1163); settings: 3T3-L1 adipocytes viability, higher = more signal; also: test concentration not given here
[3] = compound effects on hepatocellular carcinoma cell viability – HepG2, calcein-AM fluorescence, 48 h, basal, profiling panel (AID 1164); settings: higher = more signal; also: test concentration not given here
[4] = compound effects on multiple myeloma cell viability – MM1S, calcein-AM fluorescence, 48 h, basal, profiling panel (AID 1165); settings: higher = more signal;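 also: viability of MM1S multiple myeloma cells under basal unstimulated conditions; test concentration not given here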
[5] = calcein-AM signal in unstimulated myeloma cells – cell-based, calcein-AM fluorescence, 48 h, PK04 Diversity Set, profiling panel (AID 1166); settings: RPMI8226 myeloma viability, higher = more signal;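 also: cells grown under basal conditions without added stimulus; test concentration not given here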
[6] = JC-1 mitochondrial signal, unstimulated HepG2 cells – cell-based, JC-1 fluorescence, 24 h, 100 nL compound, profiling panel (AID 1167); settings: HepG2 mitochondrial potential, higher = more signal; also: test concentration not given here
[7] = JC-1 mitochondrial signal, unstimulated adipocytes – cell-based, JC-1 fluorescence, 3T3-L1 adipocytes, 24 h, 100 nL compound, profiling panel (AID 1168); settings: JC-1 mitochondrial fluorescence, higher = more signal, called active from +8 up or from −8 down; also: test concentration not given here
[8] = JC-1 mitochondrial signal, unstimulated myeloma cells – cell-based, JC-1 fluorescence, RPMI8226, 24 h, 100 nL compound, profiling panel (AID 1169); settings: JC-1 mitochondrial potential fluorescence, higher = more signal; also: test concentration not given here
[9] = JC-1 mitochondrial signal, unstimulated MM1S myeloma – cell-based, JC-1 fluorescence, 24 h, 100 nL compound, profiling panel (AID 1170); settings: MM1S mitochondrial potential, higher = more signal; also: test concentration not given here
[10] = resazurin metabolic signal in A549 cells – cell-based, resazurin fluorescence, 24 h, PK04 Diversity Set, profiling panel (AID 1171); settings: A549 viability, higher = more signal, called active from +8 up or from −8 down; also: test concentration not given here
[11] = resazurin metabolic signal in HepG2 cells – cell-based, resazurin fluorescence, 24 h, PK04 Diversity Set, profiling panel (AID 1172); settings: HepG2 viability, higher = more signal; also: test concentration not given here
[12] = budding yeast growth changes without added modifier – OD600, strain BY4716, 24 h, basal condition, primary screen (AID 1173); settings: S. cerevisiae BY4716 growth, OD600, 24 h; higher = more signal, called active from +8 up or from −8 down
[13] = viability profiling in MM1S myeloma cells – cell-based, resazurin fluorescence, basal, 24 h, PK04 Diversity Set, profiling panel (AID 1174); settings: higher = more signal, called active from +8 up or from −8 down; also: test concentration not given here
[14] = target: Dihydroorotate dehydrogenase (quinone), mitochondrial (Plasmodium falciparum (isolate 3D7)) (UniProt Q08210); experiment: inhibition of P. falciparum DHODH – biochemical, C-terminal His tag, absorbance 600 nm, primary screen (AID 1175); settings: PfDHODH enzyme, DCIP absorbance 600 nm; higher = more signal, called active from +8 up or from −8 down;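 also: recombinant parasite enzyme with a five histidine tag at its C terminus; test concentration not given here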
Dihydroorotate dehydrogenase (quinone), mitochondrial (Plasmodium falciparum (isolate 3D7)), sequence (Q08210 whole entry, looked up): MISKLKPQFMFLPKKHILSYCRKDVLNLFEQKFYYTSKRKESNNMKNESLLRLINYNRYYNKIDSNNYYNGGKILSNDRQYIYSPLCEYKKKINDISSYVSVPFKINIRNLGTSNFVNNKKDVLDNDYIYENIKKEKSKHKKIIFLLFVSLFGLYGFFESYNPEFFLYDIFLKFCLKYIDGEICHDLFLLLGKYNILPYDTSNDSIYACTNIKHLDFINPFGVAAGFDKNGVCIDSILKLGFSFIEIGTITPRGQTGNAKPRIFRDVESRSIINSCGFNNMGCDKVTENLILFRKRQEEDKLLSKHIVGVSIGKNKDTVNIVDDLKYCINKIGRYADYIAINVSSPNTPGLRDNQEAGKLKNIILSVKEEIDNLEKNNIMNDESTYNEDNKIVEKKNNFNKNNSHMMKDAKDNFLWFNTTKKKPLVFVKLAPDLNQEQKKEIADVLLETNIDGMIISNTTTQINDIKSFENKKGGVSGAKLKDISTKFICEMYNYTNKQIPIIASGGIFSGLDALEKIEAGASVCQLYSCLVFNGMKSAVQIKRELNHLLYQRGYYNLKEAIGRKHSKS

[15] = inhibition of PAO1 biofilm formation – strain PAO1, LB-PBS medium, absorbance 600 nm, primary screen (AID 1176); also: test concentration not given here; settings: P. aeruginosa PAO1 growth/biofilm, A600, 12 h; higher = more signal
[16] = growth modulation of vineyard yeast isolate – strain RM11-1a, OD600, basal, 24 h, primary screen (AID 1177);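 also: cultures grown under basal conditions with no added stressor; test concentration not given here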; settings: S. cerevisiae RM11-1a growth, OD600, 24 h; higher = more signal, called active from +8 up or from −8 down
[17] = growth of efflux-deficient E. coli DRC39 – strain DRC39, OD650, 24 h, E. coli filamentation inducers, primary screen (AID 1178);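 also: growth measured as culture turbidity by optical density at 650 nm; test concentration not given here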; settings: E. coli DRC39 acrAB, higher = more signal, called active from +8 up or from −8 down
[18] = growth of efflux-deficient E. coli DRC39 – strain DRC39, OD650, 48 h, E. coli filamentation inducers, primary screen (AID 1179);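 also: screen aims at cell division blockers that make cells filament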; settings: E. coli DRC39 delta-acrAB growth, higher = more signal, called active from +8 up or from −8 down
[19] = viability profiling in RPMI8226 myeloma cells – cell-based, resazurin fluorescence, basal, 24 h, PK04 Diversity Set, profiling panel (AID 1180); settings: higher = more signal;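 also: RPMI8826 multiple myeloma cell line at 5000 cells per well; test concentration not given here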
[20] = target: E3 ubiquitin-protein ligase XIAP (Homo sapiens) (UniProt P98170); experiment: small molecules binding XIAP protein – biophysical, small-molecule microarray, fluorescence 635 nm, primary screen (AID 1181); settings: higher = more signal;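 also: score merges 667 nm emission and signal to noise over triplicate slides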
E3 ubiquitin-protein ligase XIAP (Homo sapiens), sequence (P98170 whole entry, looked up): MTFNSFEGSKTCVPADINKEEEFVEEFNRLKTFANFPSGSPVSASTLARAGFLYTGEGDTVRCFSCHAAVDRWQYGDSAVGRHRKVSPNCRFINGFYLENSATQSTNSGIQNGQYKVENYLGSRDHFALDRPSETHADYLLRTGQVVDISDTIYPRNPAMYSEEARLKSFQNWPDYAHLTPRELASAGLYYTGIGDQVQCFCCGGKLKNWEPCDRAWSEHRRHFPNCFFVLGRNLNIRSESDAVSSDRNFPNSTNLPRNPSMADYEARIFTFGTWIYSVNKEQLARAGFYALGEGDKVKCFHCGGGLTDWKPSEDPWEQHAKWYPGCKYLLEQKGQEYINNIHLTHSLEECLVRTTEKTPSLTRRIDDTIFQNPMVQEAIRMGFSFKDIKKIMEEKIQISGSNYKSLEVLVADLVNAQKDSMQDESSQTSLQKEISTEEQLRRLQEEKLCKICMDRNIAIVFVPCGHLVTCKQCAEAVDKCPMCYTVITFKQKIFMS

Compound | z-score [1] | z-score [2] | z-score [3] | z-score [4] | z-score [5] | z-score [6] | z-score [7] | z-score [8] | z-score [9] | z-score [10] | z-score [11] | z-score [12] | z-score [13] | composite z-score [14] | z-score [15] | z-score [16] | z-score [17] | z-score [18] | z-score [19] | composite z-score [20]
COc1ccc([Si](C)(C)[C@@H]2[C@@H](CCn3cc([C@H](O)c4ccccc4)nn3)O[C@]3(C(=O)N(Cc4ccc(N5C(=O)c6cccc7cccc5c67)cc4)c4ccccc43)[C@H]2C)cc1 | -0.725 | 1.91 | -0.394 | -0.709 | -1.77 | 2.05 | 0.43 (inactive) | -0.964 | 0.209 | -1.92 (inactive) | -0.651 | -0.349 (inactive) | -1.66 (inactive) | -0.609 (inactive) | 0.65 (inactive) | -0.0915 (inactive) | 0.954 (inactive) | 0.453 (inactive) | -1.01 | -0.157
C=CCOC(=O)[C@@H]1[C@H]2C(=O)O[C@H](c3ccccc3)[C@H](c3ccccc3)N2[C@H](c2ccc(OCCOC(=O)[C@@H]3C[C@@H]4C(=O)N[C@@H](Cc5ccccc5)C(=O)N4[C@@H]3c3cccc(OCCO)c3)cc2)[C@@]12C(=O)Nc1ccc(I)cc12 | -1.15 | 0.185 | -0.0074 | 0.359 | -1.1 | -1.57 | 0.235 (inactive) | -0.505 | -1.14 | 0.789 (inactive) | 0.134 | 1.94 (inactive) | 0.375 (inactive) | -0.0168 (inactive) | 2.17 (inactive) | 2.94 (inactive) | 0.421 (inactive) | -0.463 (inactive) | 0.318 | 0.434
COCCOC(=O)N1C(=O)[C@@]2(c3cc(C#CC4=CCCCC4)ccc31)[C@H](C(=O)NC[C@H](O)c1ccccc1)[C@H]1C(=O)O[C@H](c3ccccc3)[C@H](c3ccccc3)N1[C@@H]2c1ccc(O)cc1 | -0.144 | 1.3 | -0.34 | -2.81 | -3.45 | -2.71 | 1.35 (inactive) | -0.657 | 0.0116 | -1.09 (inactive) | -0.789 | -0.571 (inactive) | -0.925 (inactive) | 0.409 (inactive) | 1.01 (inactive) | 1.55 (inactive) | -0.237 (inactive) | 0.174 (inactive) | -1.73 | -0.02
COCCOC(=O)N1C(=O)[C@@]2(c3ccccc31)[C@H](C(=O)NC[C@H](O)c1ccccc1)[C@H]1C(=O)O[C@H](c3ccccc3)[C@H](c3ccccc3)N1[C@@H]2c1ccc(OCCO)cc1 | -0.656 | 1.13 | -0.655 | -0.233 | -0.773 | 0.546 | 0.843 (inactive) | -0.598 | -0.295 | 0.377 (inactive) | 1.09 | 1.42 (inactive) | -1.04 (inactive) | -0.0923 (inactive) | 2.36 (inactive) | 1.61 (inactive) | 0.649 (inactive) | -0.559 (inactive) | -0.744 | -0.156
CC(C)(C)OC(=O)CC[C@@]1(C(=O)NCCN2CCOCC2)N=C(c2ccc(OCCCO)cc2)O[C@@H]1c1ccccc1 | 0.694 | 0.571 | 0.564 | 0.586 | 1.26 | -0.0256 | 0.66 (inactive) | -0.707 | -0.514 | -0.24 (inactive) | -0.781 | -0.712 (inactive) | 0.596 (inactive) | -0.317 (inactive) | -0.347 (inactive) | 0.572 (inactive) | 1.15 (inactive) | 1.32 (inactive) | 0.641 | 0.228
C#CCN(C(/C=C/c1ccccc1)CO)C(C(=O)O)c1ccccc1 (stereo not given) | -0.341 | 1.45 | -0.996 | -0.659 | -1.23 | 0.277 | 1.08 (inactive) | -0.782 | 0.0117 | -0.668 (inactive) | -0.589 | -2.64 (inactive) | 0.274 (inactive) | -3.17 (inactive) | -0.565 (inactive) | -0.643 (inactive) | 1.6 (inactive) | -0.198 (inactive) | -0.0777 | -0.175
COC(=O)C(CC#Cc1ccc2c(c1)[C@]1(C(=O)N2)[C@H](C(=O)NC[C@H](O)c2ccccc2)[C@H]2C(=O)O[C@H](c3ccccc3)[C@H](c3ccccc3)N2[C@@H]1c1ccc(OCCO)cc1)C(=O)OC | 1.07 | 0.55 | 0.0255 | -1.17 | 0.0736 | -1.06 | 1.04 (inactive) | -0.94 | -1.15 | 0.199 (inactive) | 0.0416 | 1.77 (inactive) | -0.0507 (inactive) | -16.8 (active) | 3.42 (inactive) | 2.62 (inactive) | 0.389 (inactive) | 0.335 (inactive) | -0.223 | 0.201
COCCOC(=O)N1C(=O)[C@@]2(c3ccccc31)[C@H](c1ccc(O)cc1)N1[C@H](c3ccccc3)[C@H](c3ccccc3)OC(=O)[C@H]1[C@@H]2C(=O)N1CCc2cc(OC)c(OC)cc2C1 | 0.823 | 0.748 | 2.31 | 0.448 | -0.368 | 0.893 | 2.9 (inactive) | 0.228 | 0.296 | -0.275 (inactive) | 0.129 | 0.0332 (inactive) | 0.612 (inactive) | -0.888 (inactive) | 0.759 (inactive) | -0.33 (inactive) | 0.919 (inactive) | 1.3 (inactive) | 0.471 | -0.0841
